# Experimental data from PubChem BioAssay (NCATS).
# Results filed as inconclusive are left out. A call without a number means that no potency is given here. A number with no mark means an inactive call. Calls of active or inactive are those of the source. Unless noted, calls come from the whole dose curve.
# Tests used:
# [1] = molecular target: Estrogen receptor (Homo sapiens) (UniProt P03372); assay: qHTS assay for small molecule antagonists of estrogen receptor alpha signaling (AID 588513; active = well fitted curve in the direction sought with a large enough effect in the signal ratio, with a control signal flat, not every such curve was filed as active; the % refers to the signal ratio; note: potency is the fitted concentration of half-maximal effect)
# Sequence of Estrogen receptor (Homo sapiens) (P03372 whole entry, looked up): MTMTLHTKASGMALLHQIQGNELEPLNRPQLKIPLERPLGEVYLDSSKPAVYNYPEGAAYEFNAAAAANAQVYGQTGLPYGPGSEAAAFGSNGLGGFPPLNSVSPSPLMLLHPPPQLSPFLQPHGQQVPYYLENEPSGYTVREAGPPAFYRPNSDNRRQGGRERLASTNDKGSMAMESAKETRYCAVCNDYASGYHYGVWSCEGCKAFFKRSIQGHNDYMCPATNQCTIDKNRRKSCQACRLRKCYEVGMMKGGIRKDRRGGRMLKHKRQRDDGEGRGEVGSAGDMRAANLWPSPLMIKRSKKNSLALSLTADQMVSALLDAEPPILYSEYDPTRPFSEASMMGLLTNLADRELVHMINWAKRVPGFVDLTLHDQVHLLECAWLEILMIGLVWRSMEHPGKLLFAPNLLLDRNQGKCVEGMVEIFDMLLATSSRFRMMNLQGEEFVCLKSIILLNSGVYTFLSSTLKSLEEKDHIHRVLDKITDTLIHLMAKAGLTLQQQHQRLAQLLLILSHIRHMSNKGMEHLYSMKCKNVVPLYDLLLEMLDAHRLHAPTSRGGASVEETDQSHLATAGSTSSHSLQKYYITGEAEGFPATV
# Summary of the method: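 Antagonist mode: inhibition of 0.5 nM 17-beta-estradiol-driven beta-lactamase reporter in HEK 293 ER-alpha-UAS-bla cells, 18 h at 37C, CCF4 readout after 2 h at RT. Normalised to estradiol and DMSO; titration fitted to Hill.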
# [2] = molecular target: Androgen receptor (Homo sapiens) (UniProt P10275); assay: qHTS assay for small molecule antagonists of androgen receptor signaling (AID 588516; active = well fitted curve in the direction sought with a large enough effect in the signal ratio, with a control signal flat, not every such curve was filed as active; the % refers to the signal ratio)
# Sequence of Androgen receptor (Homo sapiens) (P10275 whole entry, looked up): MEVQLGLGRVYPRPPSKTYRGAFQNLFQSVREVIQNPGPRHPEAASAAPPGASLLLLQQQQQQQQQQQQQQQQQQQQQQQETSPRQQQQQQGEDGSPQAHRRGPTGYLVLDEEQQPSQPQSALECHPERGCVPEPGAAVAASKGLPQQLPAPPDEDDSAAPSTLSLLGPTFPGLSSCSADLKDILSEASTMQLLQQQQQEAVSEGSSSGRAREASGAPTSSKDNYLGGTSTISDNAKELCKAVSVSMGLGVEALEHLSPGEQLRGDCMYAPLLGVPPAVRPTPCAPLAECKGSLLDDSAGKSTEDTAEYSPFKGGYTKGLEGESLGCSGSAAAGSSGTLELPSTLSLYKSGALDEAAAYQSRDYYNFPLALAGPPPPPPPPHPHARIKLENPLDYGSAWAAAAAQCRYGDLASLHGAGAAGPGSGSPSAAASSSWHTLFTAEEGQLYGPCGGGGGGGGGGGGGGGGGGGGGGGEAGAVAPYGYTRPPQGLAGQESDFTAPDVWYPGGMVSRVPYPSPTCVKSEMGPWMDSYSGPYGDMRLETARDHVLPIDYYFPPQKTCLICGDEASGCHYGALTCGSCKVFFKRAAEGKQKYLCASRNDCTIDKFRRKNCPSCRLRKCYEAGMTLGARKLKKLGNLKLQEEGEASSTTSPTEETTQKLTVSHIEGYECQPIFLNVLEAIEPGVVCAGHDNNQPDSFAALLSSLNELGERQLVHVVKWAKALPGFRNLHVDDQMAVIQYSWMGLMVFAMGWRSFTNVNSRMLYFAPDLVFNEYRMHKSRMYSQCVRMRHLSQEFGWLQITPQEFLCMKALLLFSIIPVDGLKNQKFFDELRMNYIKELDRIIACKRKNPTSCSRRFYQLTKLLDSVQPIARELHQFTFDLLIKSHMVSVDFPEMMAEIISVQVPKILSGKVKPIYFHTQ
# Summary of the method: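 Antagonist mode: inhibition of R1881-stimulated (10 nM final) bla reporter in GeneBLAzer AR HEK 293 cells, 16 h at 37C, compounds titrated. IC50 and efficacy from Hill-equation fits of 405/460–530 nm FRET ratios.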
# [3] = molecular target: Bile acid receptor (Homo sapiens) (UniProt Q96RI1); assay: qHTS assay for small molecule antagonists of farnesoid X receptor signaling (AID 588526)
# Sequence of Bile acid receptor (Homo sapiens) (Q96RI1 whole entry, looked up): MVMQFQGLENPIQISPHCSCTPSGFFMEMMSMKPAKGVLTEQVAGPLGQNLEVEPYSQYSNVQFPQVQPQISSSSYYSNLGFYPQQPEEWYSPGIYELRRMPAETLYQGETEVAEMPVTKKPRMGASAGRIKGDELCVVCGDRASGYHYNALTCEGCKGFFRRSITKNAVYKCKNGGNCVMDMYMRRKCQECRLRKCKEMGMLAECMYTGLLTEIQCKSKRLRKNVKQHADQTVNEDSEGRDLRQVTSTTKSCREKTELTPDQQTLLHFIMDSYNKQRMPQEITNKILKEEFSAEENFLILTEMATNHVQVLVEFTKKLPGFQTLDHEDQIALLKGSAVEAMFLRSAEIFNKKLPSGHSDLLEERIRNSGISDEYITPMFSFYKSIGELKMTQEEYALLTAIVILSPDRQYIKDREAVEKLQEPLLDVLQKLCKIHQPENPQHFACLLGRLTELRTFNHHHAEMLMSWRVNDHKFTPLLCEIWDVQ
# Summary of the method: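 Concentration-response titrations were fitted to the Hill equation for half-maximal inhibition and maximal response, with data normalised to 50 uM chenodeoxycholic acid and DMSO control wells. Cells: FXR-UAS-bla HEK293T, dialyzed FBS.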
# [4] = molecular target: Glucocorticoid receptor (Homo sapiens) (UniProt P04150); assay: qHTS assay for small molecule antagonists of glucocorticoid receptor signaling (AID 588533; active = well fitted inhibition curve with a large enough effect in the signal ratio, with a control signal flat, not every such curve was filed as active; the % refers to the signal ratio;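 note: cells stimulated with 2 nM dexamethasone as agonist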)
# Sequence of Glucocorticoid receptor (Homo sapiens) (P04150 whole entry, looked up): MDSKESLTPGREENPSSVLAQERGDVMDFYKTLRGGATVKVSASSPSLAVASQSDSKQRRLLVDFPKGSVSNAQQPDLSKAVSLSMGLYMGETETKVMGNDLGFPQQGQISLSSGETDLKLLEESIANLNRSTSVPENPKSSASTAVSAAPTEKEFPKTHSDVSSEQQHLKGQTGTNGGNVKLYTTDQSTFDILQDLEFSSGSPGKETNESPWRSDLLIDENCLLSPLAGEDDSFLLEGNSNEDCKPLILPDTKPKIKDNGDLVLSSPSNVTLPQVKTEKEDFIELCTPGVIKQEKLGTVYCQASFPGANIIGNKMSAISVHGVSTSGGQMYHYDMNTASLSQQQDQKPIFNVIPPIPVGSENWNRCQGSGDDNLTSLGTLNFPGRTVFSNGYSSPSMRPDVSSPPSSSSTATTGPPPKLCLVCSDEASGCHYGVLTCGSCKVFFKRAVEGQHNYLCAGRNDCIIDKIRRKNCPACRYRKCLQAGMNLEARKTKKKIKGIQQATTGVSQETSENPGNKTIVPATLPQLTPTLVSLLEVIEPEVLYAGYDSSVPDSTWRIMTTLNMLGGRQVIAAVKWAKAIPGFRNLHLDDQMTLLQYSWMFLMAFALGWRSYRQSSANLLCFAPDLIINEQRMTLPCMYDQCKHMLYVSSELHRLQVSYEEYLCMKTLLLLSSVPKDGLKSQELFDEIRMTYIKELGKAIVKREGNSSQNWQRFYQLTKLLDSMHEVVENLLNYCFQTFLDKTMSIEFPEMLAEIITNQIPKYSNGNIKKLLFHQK
# Summary of the method: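 Antagonist-mode qHTS: compound titrations added to GRE-bla HeLa cells, then dexamethasone 2 nM final; 18 h, 37 C. CCF4 FRET fluorescence normalized to dexamethasone and DMSO; IC50 from Hill fit.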
# [5] = qHTS assay for small molecule agonists of the antioxidant response element (ARE) signaling pathway (AID 651741; active = well fitted activation curve with a large enough effect in the signal ratio; the % refers to the signal ratio; note: potency is the fitted concentration of half-maximal effect)
# Summary of the method: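 Beta-lactamase reporter expression driven by the antioxidant response element in HepG2 cells was detected by fluorescence with LiveBLAzer B/G FRET substrate (2 h, room temperature) following 16 h compound treatment at 37 C.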
# [6] = qHTS assay for small molecule activators of the nuclear factor-kappa B (NF-kB) signaling pathway (AID 651749; active = well fitted activation curve with a large enough effect in the signal ratio; the % refers to the signal ratio; note: series mostly up to about 77 µM); conditions: NF-kB-bla ME-180 cells, beta-lactamase FRET ratio, 16 h; activation: active compounds read high
# Summary of the method: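 Beta-lactamase reporter expression, controlled by NF-kB response elements in ME-180 cells, was quantified fluorometrically via FRET disruption; cells at 2,000/well had been incubated with 23 nL test compound for 16 hr.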
# [7] = molecular target: Glucocorticoid receptor (Homo sapiens) (UniProt P04150); assay: qHTS assay for small molecule agonists of glucocorticoid receptor signaling (AID 588532; active = well fitted curve in the direction sought with a large enough effect in the signal ratio, with a control signal flat; the % refers to the signal ratio); conditions: HeLa MMTV-bla, beta-lactamase ratio, agonist, 18 h; active compounds read high; percent of dexamethasone control, DMSO zero
# Summary of the method: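 MMTV-bla HeLa, beta-lactamase reporter; medium with 1% charcoal/dextran-stripped FBS; cpds up to 92 uM, 18 h, 37 C; CCF4 readout 460/530 nm; Hill fit → EC50, efficacy vs 0.1 uM dexamethasone = 100%.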
# [8] = molecular target: Vitamin D3 receptor (Homo sapiens) (UniProt P11473); assay: qHTS assay for small molecule antagonists of vitamin D receptor signaling (AID 588541);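 note: receptor activated by calcitriol during compound treatment; series mostly up to about 77 µM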
# Sequence of Vitamin D3 receptor (Homo sapiens) (P11473 whole entry, looked up): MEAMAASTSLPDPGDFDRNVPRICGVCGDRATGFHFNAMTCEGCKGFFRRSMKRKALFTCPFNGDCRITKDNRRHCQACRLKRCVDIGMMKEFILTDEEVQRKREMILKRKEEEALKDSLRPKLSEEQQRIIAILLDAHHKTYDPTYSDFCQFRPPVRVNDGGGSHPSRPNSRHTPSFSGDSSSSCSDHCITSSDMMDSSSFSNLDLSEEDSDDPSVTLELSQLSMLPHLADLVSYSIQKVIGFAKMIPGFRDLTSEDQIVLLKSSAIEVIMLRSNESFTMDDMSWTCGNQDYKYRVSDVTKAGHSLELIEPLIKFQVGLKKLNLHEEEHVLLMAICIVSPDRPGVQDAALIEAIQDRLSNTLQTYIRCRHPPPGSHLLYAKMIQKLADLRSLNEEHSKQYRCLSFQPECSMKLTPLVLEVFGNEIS
# Summary of the method: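 VDR-UAS-bla HEK293T cells (2000/well, 2% charcoal-stripped FBS) were treated with titrated compounds plus 1-alpha,25-dihydroxyvitamin D3 (50 nM or 3 nM final) for 16 h at 37 C. CCF4 beta-lactamase fluorescence was read; Hill fits gave IC50.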
# [9] = molecular target: Peroxisome proliferator-activated receptor delta (Homo sapiens) (UniProt Q03181); assay: qHTS assay for small molecule antagonists of peroxisome proliferator-activated receptor delta signaling (AID 588535; active = well fitted inhibition curve with a large enough effect in the signal ratio, with a control signal flat, not every such curve was filed as active; the % refers to the signal ratio)
# Sequence of Peroxisome proliferator-activated receptor delta (Homo sapiens) (Q03181 whole entry, looked up): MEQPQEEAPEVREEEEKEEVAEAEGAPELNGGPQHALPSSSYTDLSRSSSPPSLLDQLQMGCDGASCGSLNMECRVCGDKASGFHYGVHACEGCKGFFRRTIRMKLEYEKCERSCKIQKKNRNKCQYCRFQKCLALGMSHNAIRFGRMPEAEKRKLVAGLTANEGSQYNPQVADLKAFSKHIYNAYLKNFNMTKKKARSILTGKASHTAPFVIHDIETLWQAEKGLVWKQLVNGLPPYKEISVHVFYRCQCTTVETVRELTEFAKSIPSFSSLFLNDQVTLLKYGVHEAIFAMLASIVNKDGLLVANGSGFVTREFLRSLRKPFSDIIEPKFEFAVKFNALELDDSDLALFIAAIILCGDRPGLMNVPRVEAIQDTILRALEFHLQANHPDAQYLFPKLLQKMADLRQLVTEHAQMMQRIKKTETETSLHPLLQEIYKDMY
# Summary of the method: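 Compounds tested in titration on PPAR-delta-UAS-bla HEK293T cells grown in charcoal/dextran-stripped serum (2%); beta-lactamase activity read via CCF4 emission at 460 and 530 nm.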
# [10] = molecular target: Androgen receptor (Homo sapiens) (UniProt P10275); assay: qHTS assay for small molecule agonists of androgen receptor signaling (AID 588515; active = well fitted curve in the direction sought with a large enough effect in the signal ratio, with a control signal flat; the % refers to the signal ratio; note: potency is the fitted concentration of half-maximal effect); conditions: AR-UAS-bla HEK293, beta-lactamase ratio, agonist 16 h; activation: active compounds read high
# Summary of the method: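 Stimulation of an AR-responsive β-lactamase reporter in GripTite HEK293 cells was measured after 16 h compound exposure at 37 °C, via CCF4 fluorescence after 2 h RT. EC50 from Hill fits, normalized to R1881 at 30 nM.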
smiles,measurement,setting,value
CC(C)CCCCCCc1ccc(OCCOCCO)cc1,Potency,[1],28.2 µM [inhibitor] (active)
CN(C)Cc1cc(CN(C)C)c(O)c(CN(C)C)c1,outcome,[2],inactive
same,Potency,[3],inactive
same,Potency,[4],inactive
same,Potency,[5],inactive
same,activation,[6],-0.675%
CCOC(=O)C(C)Oc1ccc(Oc2cnc3cc(Cl)ccc3n2)cc1 (stereo not given),Potency,[3],inactive
same,activation,[7],-6.64%
same,Potency,[8],inactive
CCCCC(CC)COP(=O)(O)OCC(CC)CCCC (stereo not given),Potency,[3],inactive
same,activation,[7],-13.4%
same,Potency,[9],inactive
same,Potency,[8],inactive
same,Potency,[5],54.5 µM (active)
C[C@]12CCC(=O)C=C1CC[C@@H]1[C@@H]2[C@@H](O)C[C@]2(C=O)[C@@H](C(=O)CO)CC[C@@H]12,Potency,[10],15.8 µM (active)
same,Potency,[3],inactive
same,Potency,[8],inactive
same,Potency,[5],inactive
same,activation,[6],-3.08%
c1ccc2cc3ccccc3cc2c1,Potency,[3],inactive
same,activation,[7],13.3%
same,Potency,[4],inactive
same,Potency,[8],inactive
same,Potency,[5],inactive
O=C(O)c1cccc(C(=O)O)c1,Potency,[1],inactive
same,activation,[7],-2.7%
same,Potency,[4],inactive
same,Potency,[5],inactive
CCCCCCCC/C=C\CCCCCCCCCCCCC,activation,[10],5.8%
same,outcome,[2],inactive
same,Potency,[3],inactive
same,activation,[7],-8.32%
same,Potency,[4],inactive
same,Potency,[9],inactive
same,Potency,[8],inactive
same,Potency,[5],inactive
COc1ccccc1NC(=O)CC(C)=O,Potency,[1],inactive
same,Potency,[8],inactive
same,Potency,[5],inactive
same,activation,[6],-0.04%
O=S(c1ccc(Cl)cc1)c1cc(Cl)c(Cl)cc1Cl (stereo not given),activation,[10],-11.5%
same,Potency,[3],inactive
same,activation,[7],1.68%
same,Potency,[9],inactive
same,Potency,[8],inactive
same,Potency,[5],54.5 µM (active)
CC1(C)CC(OC(=O)CCCCCCCCC(=O)OC2CC(C)(C)NC(C)(C)C2)CC(C)(C)N1,activation,[7],-2.43%
same,Potency,[4],inactive
same,Potency,[9],inactive
same,Potency,[8],inactive
same,activation,[6],2.54%
C/C=C/C/C=C\CCCCCCCCOC(C)=O,Potency,[3],inactive
same,Potency,[9],inactive
same,Potency,[8],inactive
same,Potency,[5],inactive
same,activation,[6],-0.792%
c1ccc(B(c2ccccc2)c2ccccc2)cc1,Potency,[3],inactive
same,Potency,[4],inactive
same,Potency,[8],inactive
same,activation,[6],-3.07%
CCCCN(CCCC)CCCCCCN(CCCC)CCCC,Potency,[9],inactive
same,Potency,[8],inactive
CCCCCCCCCCCCCCCCCC#N,Potency,[4],inactive
same,Potency,[9],inactive
same,Potency,[5],inactive
same,activation,[6],-1.03%
CCCCOCCOCCO,Potency,[4],inactive
same,Potency,[8],inactive
same,Potency,[5],inactive
same,activation,[6],-0.601%
C=C(C)C(=O)OCCN(C)C,Potency,[9],inactive
same,Potency,[8],inactive
CCO[Si](CCC#N)(OCC)OCC,Potency,[3],inactive
same,Potency,[4],inactive
same,Potency,[5],inactive
same,activation,[6],0.629%
CCCCCCCC(=O)Oc1c(Br)cc(C#N)cc1Br,Potency,[3],inactive
same,Potency,[4],inactive
same,Potency,[8],inactive
same,Potency,[5],61.1 µM (active)
same,activation,[6],-2.23%
C1CCC2(CCCCO2)OC1,activation,[7],-8.41%
same,Potency,[4],inactive
same,Potency,[9],inactive
same,Potency,[8],inactive
same,Potency,[5],inactive
C#CCOC(=O)[C@@H](C)Oc1ccc(Oc2ncc(Cl)cc2F)cc1,Potency,[3],inactive
same,Potency,[9],inactive
same,Potency,[8],inactive
BrC1CCC(Br)C(Br)CCC(Br)C(Br)CCC1Br (stereo not given),activation,[10],-5.15%
same,outcome,[2],inactive
same,Potency,[3],inactive
same,activation,[7],-5.02%
same,Potency,[4],inactive
same,Potency,[8],inactive
same,Potency,[5],inactive
same,activation,[6],1.45%
CC(=O)CC(=O)Nc1ccccc1C,activation,[7],2.41%
same,Potency,[4],inactive
same,Potency,[8],inactive
same,activation,[6],-0.183%
Cc1c(Cl)cccc1Cl,activation,[7],-6.09%
same,Potency,[4],inactive
same,Potency,[8],inactive
CCN(Cc1cccc(S(=O)(=O)O)c1)c1ccc(C(=C2C=CC(=[N+](CC)Cc3cccc(S(=O)(=O)[O-])c3)C=C2)c2ccccc2)cc1,Potency,[5],54.5 µM (active)
Cc1ccc(S(=O)(=O)C(I)I)cc1,activation,[6],-6%
C=C[Si](C)(C)O[Si](C)(C)C=C,Potency,[4],inactive
same,Potency,[8],inactive
same,Potency,[5],inactive
same,activation,[6],-0.794%
O=C1CCCCCCCCCCC1,activation,[7],-8.83%
same,Potency,[4],inactive
same,Potency,[9],inactive
same,Potency,[5],inactive
C=CCCCCCCCCCCCC,activation,[10],-5.69%
same,outcome,[2],inactive
same,Potency,[3],inactive
same,activation,[7],9.05%
same,Potency,[4],inactive
same,Potency,[9],inactive
C=CC(=O)OCC(C)OCC(C)OCC(C)OC(=O)C=C (stereo not given),activation,[7],-17.2%
same,Potency,[4],inactive
same,Potency,[9],inactive
CC/C=C/CCCCCCCCCCOC(C)=O,activation,[7],2.34%
same,Potency,[4],inactive
same,Potency,[9],inactive
same,Potency,[8],inactive
Cc1nn(C)c(Oc2ccccc2)c1/C=N/OCc1ccc(C(=O)OC(C)(C)C)cc1,activation,[7],-3.9%
same,Potency,[4],inactive
C[Si]1(C)O[Si](C)(C)O[Si](C)(C)O[Si](C)(C)O1,Potency,[3],inactive
same,Potency,[9],inactive
same,Potency,[8],inactive
same,Potency,[5],inactive
CCCCC/C=C\C/C=C\CCCCCCCC(=O)OC,Potency,[9],inactive
same,activation,[6],-0.453%
